{"source": "PubChem BioAssay (NCATS)", "note": "“And” between values parts separate entries of the source, which are not always exact repeats. Equal values may be shown once. Records with an inconclusive call do not appear. Values without a mark were called inactive. The source made the active and inactive calls. Calls follow the shape of the dose curve; as a rule, active = well fitted cell-killing curve with a large enough effect; inconclusive = small, poorly fitted or top-dose-only effect; inactive = no such curve, though single readings can be large or run the other way. Peptide text beside a SMILES is read from it. % is scaled to controls: 0 for no effect and ±100 for the full control effect; potency is read from the fitted curve at half-maximal effect."}
{"assay": "qHTS of pediatric cancer cell lines to identify multiple opportunities for drug repurposing: Primary screen for Saos-2 cells (AID 1347097); also: nearly all actives have a fitted effect of over 40% in size", "conditions": "Saos-2 viability, CellTiter-Glo ATP luminescence, 48 h; series mostly up to 46 µM; activity change, negative = cytotoxic: at the top concentration", "description": "Drug repurposing or repositioning has been offered as a strategy for drug development in oncology programs. This approach has special potential for childhood cancers and other rare or orphan diseases, where the expected return on new drug development has been a disincentive to pharmaceuticals. […] In this project we exploit the poly-pharmacology of drugs to discover new indications via phenotypic screening of a panel of 19 well-characterized cell lines derived from solid tumors seen in children and adolescents. The goal is to identify approved drugs with previously unrecognized anticancer properties that has the potential to reveal new mechanisms and biological processes involved in carcinogenesis or drug resistance. We employed a titration-based paradigm (quantitative high-throughput screening or qHTS), where all compounds were tested at multiple concentrations for their effect on cell viability. Concentration-response curves (CRCs) were derived directly from the primary screen, and both potency and efficacy values were used to identify compounds with robust bioactivity profiles. We screened the NIH Chemical Genomics Center (NCGC) Pharmaceutical Collection (NPC) and Mechanism Interrogation Plate (MIPE) small molecule collections of approved and investigational compounds against these cell lines; and measured metabolically active cells after 48 hours of compound treatment as a proxy for cell viability. […] Assay Submitter: Nathalia J. Martinez, National Center for Advancing Translational Sciences, National Institutes of Health, Rockville, MD, USA; email: natalia.martinez@nih.gov Shen, M et al. Quantitative high-throughput phenotypic screening of pediatric cancer cell lines identifies multiple opportunities for drug repurposing. Oncotarget 2017 Dec 19;9(4):4758-4772. PMID 29435139.\nThe cells were obtained from University of North Carolina (UNC), Pediatric Preclinical Testing Program (PPT), and Coriell Institute (CI). qHTS cell viability assay: Cells were assayed in growth media at a density of 500-1,000 cells/well. Five microliters of cells were dispensed into 1,536-well, white, solid-bottom, TC-treated plates (Greiner Bio One) using a multidrop dispenser and incubated at 37 degrees C, 5% CO2, under a humidified atmosphere for 5 hours. Twenty-three nanoliters of compounds and controls (neutral control DMSO or positive control bortezomib at final concentration of 2.3 µM) were subsequently transferred by Kalypsys pintool. For primary screens, the MIPE collection was tested at 11-point dilutions (final concentrations range from 0.78 nM to 46 µM) and the NPC collection at 8-point dilutions (final concentrations range from 0.59 nM to 46 µM). Compounds tested in follow-up screens were assayed at 11-point dilutions. Cells were incubated for 48 hours, followed by addition of 3 µL of CellTiter-Glo (Promega). After a 15 min incubation at room temperature, samples were analyzed for luminescence intensity using a ViewLux High-throughput CCD imager equipped with clear filters."}
{"smiles": "NC(=NCc1ccccc1)NC(=O)c1nc(Cl)c(N)nc1N", "activity change, negative = cytotoxic": "3.74%"}
{"smiles": "Nc1nc(Cl)nc2c1ncn2[C@H]1C[C@H](O)[C@@H](CO)O1", "activity change, negative = cytotoxic": "-11.6%"}
{"smiles": "CN(C)C(=O)COC(=O)Cc1ccc(OC(=O)c2ccc(N=C(N)N)cc2)cc1", "Potency": "inactive"}
{"smiles": "Cc1cccc(-c2[nH]ncc2-c2ccc3ncccc3n2)n1", "activity change, negative = cytotoxic": "-5.15%"}
{"smiles": "COc1ccc(C2(C#N)CCC(C(=O)O)CC2)cc1OC1CCCC1", "note": "(stereo not given)", "activity change, negative = cytotoxic": "12.7%"}
{"smiles": "O=P(O)(O)C(O)(Cn1ccnc1)P(=O)(O)O", "activity change, negative = cytotoxic": "26.2% [at 16.1 µM]"}
{"smiles": "COCCCN1CCC(NC(=O)c2cc(Cl)c(N)c3c2OCC3)CC1", "activity change, negative = cytotoxic": "-5.77%"}
{"smiles": "COc1cc2c(cc1OC)C1CC(=O)C(CC(C)C)CN1CC2", "note": "(stereo not given)", "activity change, negative = cytotoxic": "13.6%"}
{"smiles": "Nc1nc(N)c(N=O)c(OCC2CCCCC2)n1", "Potency": "18.7 µM (active)"}
{"smiles": "CN1CCC(=C2c3ccccc3CCc3sccc32)CC1", "activity change, negative = cytotoxic": "-11.9%"}
{"smiles": "Clc1ccc2c(N3CCN(CCCN4CCN(c5ccnc6cc(Cl)ccc56)CC4)CC3)ccnc2c1", "activity change, negative = cytotoxic": "25.1% [at 16.1 µM]"}
{"smiles": "S=c1nc[nH]c2nc[nH]c12", "activity change, negative = cytotoxic": "-13%"}
{"smiles": "COc1cc(C(C)=O)ccc1OCCCN1CCC(c2noc3cc(F)ccc23)CC1", "Potency": "inactive"}
{"smiles": "Nc1cccc2c1CN(C1CCC(=O)NC1=O)C2=O", "note": "(stereo not given)", "Potency": "inactive"}
{"smiles": "CC(C)[N+]1(C)[C@@H]2CC[C@H]1CC(OC(=O)C(CO)c1ccccc1)C2", "note": "(stereo not given in full)", "activity change, negative = cytotoxic": "-9.05%"}
{"smiles": "Cc1ccc(S(=O)(=O)NC(=O)NN2CC3CCCC3C2)cc1", "note": "(stereo not given)", "Potency": "7.5 µM (active) and 18.7 µM (active)"}
{"smiles": "COc1cc(Nc2c(C#N)cnc3cc(OCCCN4CCN(C)CC4)c(OC)cc23)c(Cl)cc1Cl", "Potency": "8.33 µM (active)"}
{"smiles": "C=CCc1cc(OC)c(O)c(C(=O)NCCO)c1", "activity change, negative = cytotoxic": "14.2%"}
{"smiles": "CC(C)c1ccc2c(c1)c(SC(C)(C)C)c(CC(C)(C)C(=O)O)n2Cc1ccc(Cl)cc1", "Potency": "29.6 µM (active)"}
{"smiles": "COCCCOc1ccnc(CS(=O)c2nc3ccccc3[nH]2)c1C", "note": "(stereo not given)", "Potency": "inactive"}
{"smiles": "O=C(NC(Cc1cc(=O)[nH]c2ccccc12)C(=O)O)c1ccc(Cl)cc1", "note": "(stereo not given)", "activity change, negative = cytotoxic": "38.1%"}
{"smiles": "O=C1NC(=O)C(c2ccccc2[N+](=O)[O-])=C1Nc1ccc(O)c(Cl)c1", "activity change, negative = cytotoxic": "-13.4%"}
{"smiles": "NS(=O)(=O)c1cc(C(=O)O)c(NCc2ccco2)cc1Cl", "Potency": "inactive"}
{"smiles": "CCCCc1ccc2nc(NC(=O)OC)[nH]c2c1", "Potency": "9.3 nM (active) and 29.9 nM (active)"}
{"smiles": "CC(S)C(=O)NCC(=O)O", "note": "(stereo not given)", "Potency": "inactive"}
{"smiles": "N[C@@H](Cc1cc(I)c(Oc2cc(I)c(O)c(I)c2)c(I)c1)C(=O)O", "Potency": "inactive"}
{"smiles": "CN(C)c1ccc2nc3ccc(=[N+](C)C)cc-3sc2c1", "Potency": "1.48 µM (active) and 2.66 µM (active)"}
{"smiles": "CC(C)c1ccc2oc3nc(N)c(C(=O)O)cc3c(=O)c2c1", "Potency": "inactive"}
{"smiles": "CC(C)c1nc(CN(C)C(=O)N[C@H](C(=O)N[C@@H](Cc2ccccc2)C[C@H](O)[C@H](Cc2ccccc2)NC(=O)OCc2cncs2)C(C)C)cs1", "activity change, negative = cytotoxic": "-17.5%"}
{"smiles": "COC(=O)[C@H](Cc1ccccc1)NC(=O)[C@@H](N)CC(=O)O", "note": "(H-Asp-Phe-OMe)", "Potency": "inactive"}
{"smiles": "CC(C)[C@H](N)C(=O)OCCOCn1cnc2c(=O)[nH]c(N)nc21", "activity change, negative = cytotoxic": "1.22%"}
{"smiles": "Cc1cc(=O)c2c(O)c3c(O)cc(=O)c4c3c3c(cc(O)c1c23)C(C)(C)C=4O", "Potency": "1.46 µM (active) and 2.09 µM (active)"}
{"smiles": "N=C(N=C(N)N)N1CCOCC1", "Potency": "inactive"}
{"smiles": "O=C(O)c1cc(=O)c2c(OCC(O)COc3cccc4oc(C(=O)O)cc(=O)c34)cccc2o1", "Potency": "inactive"}
{"smiles": "Cc1cc(=O)oc2cc(O)ccc12", "Potency": "inactive"}
{"smiles": "COC1=C(OC)C(=O)C(CCCCCCCCCCO)=C(C)C1=O", "activity change, negative = cytotoxic": "2.68%"}
{"smiles": "CC(C)Oc1ccc2c(=O)c(-c3ccccc3)coc2c1", "Potency": "inactive"}
{"smiles": "CNC[C@@H](O)[C@@H](O)[C@H](O)[C@H](O)CO", "activity change, negative = cytotoxic": "37.3%"}
{"smiles": "Cc1nc(-c2ccc(OCC(C)C)c(C#N)c2)sc1C(=O)O", "Potency": "inactive"}
{"smiles": "Cc1cc(O)c2c(c1)C(=O)c1cc(O)cc(O)c1C2=O", "activity change, negative = cytotoxic": "-18.1%"}
